Bioassay records from PubChem BioAssay.
In the library only some 7.6% were active in any assay of this set; here they are far more common.
HEK293 cAMP ctrl = counter-screen for TSHR agonists: cAMP increase in parental HEK293. hit rate 2.5% among 73,000. AID 938. parental HEK293 CNG cAMP sensor, membrane potential fluorescence. Potency, µM (highest dose often 57.1 µM), for the others: top-dose activation, most hits filed as activators; note: % of control where 0% means no effect; nearly all actives have a fitted effect of over 55% in size
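Counterscreen for endogenous-receptor signalling: CNG-channel HEK 293 cells report cAMP rise by membrane depolarization. After 60 min dye equilibration with 100 uM RO 20-1724, compounds incubated 30 min before bottom-read fluorescence at 590 nm.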
CRE Fsk mod = alters forskolin-stimulated CRE reporter signaling in CHO cells; CHO CRE-bla reporter (cAMP response element driving beta-lactamase), forskolin EC10, beta-lactamase ratio; Potency, µM (top dose mostly 38.2 µM), for inactives: at the highest dose activity change, negative = inhibition, usual class: activators; hit rate 2.5% among 71,000; active = well fitted activation curve with a large enough effect in the signal ratio, with a control signal flat, not every such curve was filed as active; inconclusive = small, poorly fitted or top-dose-only effect, or effect the other way, or a change in a side signal; the % refers to the signal ratio; note: % of control where 0% means no effect
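Cells were plated overnight at 37 °C, exposed to compound titrations plus EC10 NKH 477 for 3 h, then given CCF4 dye for 2 h at room temperature. Blue/green (460/530 nm) ratio was converted to %Activity and AC50 values calculated.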
TSHR agonist = TSH receptor (human) agonism; hit rate 0.48% among 73,000; Potency, µM (series often up to 57.1 µM), without a hit: at the highest dose activation, usual class: activators; HEK293-CNG-TSHR cells (CNG channel as cAMP sensor), membrane potential dye, cAMP; AID 926; P16473; active = well fitted activation curve with a large enough effect in the main read-out, with a control signal flat, not every such curve was filed as active; inconclusive = small, poorly fitted or top-dose-only effect, or a change in a side signal; inactive = no such curve, though single readings can be large or run the other way; % of control where 0% means no effect;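 note: the control signal comes from parental cells without the receptor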
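cAMP rise detected as CNG-channel membrane depolarization by fluorescent dye (emission 590 nm), 30 min after compound, following 60 min dye loading containing 100 uM RO 20-1724 at room temperature. Cells: TSHR/CNG HEK 293, with parental CNG HEK 293 as control.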
ERK AVP inh = blocks ERK signaling stimulated by vasopressin; HEK293-V1b, vasopressin-stimulated pERK AlphaScreen; Potency, µM (highest dose often 57.5 µM), for inactives: at the highest dose activity, negative = inhibition, usual class: inhibitors; hit rate 0.99% among 72,000; note: % is set by controls: 0 for no effect and ±100 for the full control effect; nearly all actives have a fitted effect of over 55% in size
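V1b-HEK293 cells; cpd 30 min 37C; 25 nM vasopressin 5 min; lyse 10 min; AlphaScreen beads 5 hr RT. Normalized to DMSO basal and 25 nM vasopressin; AC50 by Hill fit.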
Tau filament bind = tau filament binding; P10636; recombinant tau filaments, thioflavin S fluorescence, 15 h; filaments grown with octadecylsulfate alongside compound; Potency, µM (highest dose often 57.1 µM), for the others: at the highest dose activity change, negative = inhibition; hit rate 2% among 71,000; AID 596;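 note: % is set by controls: 0 for no effect and ±100 for the full control effect; actives lower thioflavin S fluorescence by blocking filaments or displacing dye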
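Quantitative HTS: thioflavine S signal from ODS-induced tau filaments, excited at 450 nm, emission 510 nm. Conditions: 1 uM tau, 30 uM ODS, 15 h at 37 C, pH 7.4.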
* hit, by the source's call; i = inactive; ? = inconclusive; / = not tested or not shown; ! = repeats disagree; [ ] = dose if it differs, or a comment. Unless noted, calls come from the whole dose curve; as a rule, active = well fitted curve in the direction sought with a large enough effect; inconclusive = small, poorly fitted or top-dose-only effect, or another doubt; inactive = no such curve, though single readings can be large; an effect the other way counts as inactive or inconclusive. Potency is the fitted concentration of half-maximal effect.

SMILES	HEK293 cAMP ctrl	CRE Fsk mod	TSHR agonist	ERK AVP inh	Tau filament bind
CCc1nc(N2CCCC2C(=O)O)c2oc3ccccc3c2n1 (stereo not given)	3%	?	-1%	-18%	-9%
Cc1cnc(N)c2c(=O)oc3ccccc3c12	-1%	13µM*	0%	/	0%
CCCCNc1nc2ccccc2n1CC(=O)N1CCc2ccccc2C1	2µM*	?	?	9%	?
COCCn1c(=O)c(-c2cccc(C#N)c2)nc2cnc(N3CCNCC3)nc21	25%[2.29 µM]	?	0%	24%	-7%
c1nc(N2CCCC2)c2[nH]cnc2n1	13%	9%	6%[11.4 µM]	32µM*	2%
O=C(/C=C/C(=O)Oc1ccccc1C(=O)O)Oc1ccccc1C(=O)O	/	/	/	10%	/
CCCn1c(C)nc2c(N3CCC(N4CCN(C)CC4)CC3)nc(C)nc21	8%	7%	1%	-2%	-10%
CCNc1ncc2nc(-c3ccc(Cl)cc3)c(=O)n(C3CC3)c2n1	6%	?	-4%	30%	38%
C[C@H](NC(=O)/C(C#N)=C/c1ccc(O)c(O)c1)c1ccccc1	?	?	?	10µM*	?
Cc1nc(SCn2nnc3ccccc3c2=O)nc(C)c1C	27%	13µM*	7%	-14%	-7%
CCOC(=O)CSc1n[nH]c(-c2ccco2)n1	0%	-3%	-1%	-5%	-1%
Cc1cccn2c(=O)c3cc(C#N)c(=N)n(Cc4cccnc4)c3nc12	2%	8%	-5%	-11%	25%
O=C1c2ccccc2C(Nc2ccc(Cl)cn2)N1c1ccccn1 (stereo not given)	16µM*	6%	?	-16%	-16%
Cc1ccccc1Cc1c(C)nc2nc(SCC(=O)NCc3ccco3)nn2c1C	27%	-3%	17%[11.4 µM]	-27%	92%
Cc1ccc(-c2nn(C)c(=O)c3ccccc23)cc1S(=O)(=O)NCCO	6%	10µM*	4%	?	-1%
COC(=O)[C@H]1C[C@@H]1[C@H](NC(=O)OCc1ccccc1)c1ccccc1	21%	14%	/	1%	-18%
CC(C)c1ccc(Cn2ccc3c4c(N)nc(NC5CC5)nc4ccc32)cc1	-55%	13µM*	?	-12%	i
c1cncc(Nc2nc(-c3ccncc3)cs2)c1	-14%	?	-28%	20µM*	-7%
CCN(c1ccccc1)c1cc(NC)[n+](C)c(C)n1	32µM*	-17%	?	-7%	-6%
COC(=O)C1=C(C)N(Cc2ccccc2)[C@]23O[C@](C(=O)OC)(C(=O)N2C1c1ccccc1)C(C(=O)OC)=C3C(=O)OC (stereo not given in full)	3%[11.4 µM]	/	-3%[11.4 µM]	11%[11.5 µM]	/
CCC(=O)OC1C2CC3=C4CC(=O)OC(c5ccoc5)[C@]4(C)CCC3[C@@](C)(C2=O)C(CC(=O)OC)C1(C)C (stereo not given in full)	/	/	/	-14%	/
On1onc2c3cc(-c4ccccc4)nc3ccc21	-28%	?	-39%	25µM*	13µM*
Cc1nc2ncnn2c(C)c1Cc1ccc(Cl)cc1F	27%	24%	25µM*	-5%	32%
N#Cc1ccccc1-c1ccc2ncnc(N3CCNCC3)c2c1	3%	?	5%	-19%	8%
Cc1ccc(Cl)cc1N1CCN(S(=O)(=O)c2ccc3c(c2)OCCO3)CC1	20%	5%	9%	3%	2%
CCOC(=O)c1sc(NC(=O)CSc2nnnn2-c2ccc(C)cc2C)nc1C	25µM*	5%	?	-7%	-5%
N#Cc1cc2c(=O)n3ccccc3nc2n(Cc2cccnc2)c1=O	0%	1µM*	-5%	-21%	30%
COc1ccc(NC(=O)N2CC3(CCN(C(=O)c4ccco4)CC3)C2)cc1	-2%	-5%	10%	2%	-2%
N#CCCn1c(=O)cnc2cnc(N3CCOCC3)nc21	9%	23%	6%	6.3µM*	11%
O=C(CSc1nc2ccccc2[nH]1)N1CCN(c2ccc(F)cc2)CC1	24%	?	18%	25µM*	-18%
